59 compounds from PubChem BioAssay AID2417 (National Center for Advancing Translational Sciences (NCATS), 2010) can be followed below.

Each structure is given as a SMILES string. Out of some 140,000 compounds screened, about 4,300 (3.1%) were called active. Another 21% or so got no clear call; they are omitted. The entries come from a sample that favours actives as a whole. Unmarked numbers belong to inactive results.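 How the source made its calls: active means readout at or below -70, meaning at least 70% loss of cells showing the perinucleolar compartment, a nuclear body marking cancer cells; inconclusive means readout between -30 and a set limit; inactive means the rest.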

This assay is described as follows: High Content Assay for Compounds that inhibit the Assembly of the Perinucleolar Compartment.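 Further: plate controls were DMSO wells for no effect and camptothecin positive control wells for full effect.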 Conditions: PC3M PTB-GFP, PNC prevalence imaging, 16 h; at 10 µM; stronger effect = lower value. The essentials: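 PC3M cells stably expressing PTB-GFP, 750–1000 cells/well, treated 16 h at 37 °C with compound (23 nl of library stock), in duplicate. After paraformaldehyde fixation and Hoechst stain, imaged at 20x; PNC prevalence scored by image analysis.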
Regarding `Cc1ccc(-c2csc(SCC(=O)Nc3cc(C)on3)n2)cc1`, the activity change (PNC), negative = inhibition is 32.6%. With `Cc1cc(C(=O)COC(=O)c2cccs2)c(C)n1-c1c(C)n(C)n(-c2ccccc2)c1=O`, the activity change (PNC), negative = inhibition is -127% (active). Under `CCOc1ccc(OCC)c(-c2c(=O)n(OCc3ccc(Cl)cc3)c3ccccc3[n+]2[O-])c1` stands 60.4%; under `CCC1(CC)Cc2ccccc2-c2nc3ccccc3c(=O)n21`, 35.3%; under `O=C(c1cccnc1NCc1ccccc1)N1CCOCC1`, 40.9%. In the case of `CCOC(=O)c1c(C)[nH]c2c1-c1ccccc1C(=O)C2=O`, the activity change (PNC), negative = inhibition was -124% (active). In the case of `Cc1cc(OCCN2CCCC2)cc(C(C)C)c1`, the activity change (PNC), negative = inhibition was 0%. In the case of `COc1ccc(-c2ccnc(SCC(=O)N3CCOCC3)n2)cc1`, the activity change (PNC), negative = inhibition is -100% (active).

As to `CCOC(=O)CSC1=C(C#N)C(c2ccco2)C(C(=O)OCc2ccccc2)=C(C)N1` (centres undefined), the activity change (PNC), negative = inhibition was -21.7%.

As for `CC(C)CCN1C(=O)c2ccc(C(=O)Nc3cccc(S(N)(=O)=O)c3)cc2C1=O`, the activity change (PNC), negative = inhibition is -6.14%. The result for `Cc1nc(SCc2ccc(F)cc2)c([N+](=O)[O-])[nH]1` reads 17.5%. Consider `O=C(CN1CCN(CC(=O)Nc2ccc3c(c2)OCO3)CC1)Nc1ccc(F)cc1`, for which the activity change (PNC), negative = inhibition was -20.9%. As for `CCCC(=O)C1CCN(Cc2ccccc2)CC1`, the activity change (PNC), negative = inhibition is -25.7%. The result for `Cc1cc(/C=C2\SC(=Nc3ccc(N4CCOCC4)cc3)N(C)C2=O)c(C)n1-c1cccnc1` reads -27.8%; that for `CCCOc1ccc(NC(=O)CC2C(=O)N(C)C(=S)N2Cc2ccc3c(c2)OCO3)cc1` (centres undefined), -134% (active); that for `CCCCC(CC(C)O)c1n[nH]c(=S)n1-c1ccccc1` (centres undefined), 4.51%.

Turning to `O=C(NC1CCN(Cc2ccccc2)CC1)c1c(F)cccc1F`, the activity change (PNC), negative = inhibition is -1.56%. With `O=C(CSc1nc(-c2ccccc2)cs1)Nc1cccc([N+](=O)[O-])c1`, the activity change (PNC), negative = inhibition was 126%. Consider `CCCCC(=O)Nc1ccc(C(=O)NCCCn2ccnc2)cc1`, for which the activity change (PNC), negative = inhibition is 40.1%.

`COc1cccc(NC(=O)Cn2cnc3sc(C)c(S(=O)(=O)N4CCN(C)CC4)c3c2=O)c1`: the activity change (PNC), negative = inhibition is -100% (active). Consider `CCOC(=O)C1CCc2nc3ccccc3c(=O)n21` (centres undefined), for which the activity change (PNC), negative = inhibition is -123% (active). On to `COCCOC(=O)C1=C(C)NC(=O)CC1c1cc2c(cc1Br)OCO2` (centres undefined), for which the activity change (PNC), negative = inhibition was 63.3%. Under `COc1ccccc1OCc1ccc(C(=O)N2CCN(C)CC2)o1` stands -19.3%; under `COc1ccc(C(=O)Nc2c(Cl)cc(Cl)cc2C(=O)N2CCC(C)CC2)cc1`, -10.7%. As for `C=CCn1c(SCC(=O)/C(C#N)=C(\C)N)nc2sc(C)c(C)c2c1=O`, the activity change (PNC), negative = inhibition was -7.62%. Consider `COc1cccc(NC(=S)NCc2ccco2)c1`, for which the activity change (PNC), negative = inhibition was 14.5%. Under `COc1cc(NS(=O)(=O)c2ccc(N/C=C(\C=O)c3nc4cc(Cl)ccc4o3)cc2)nc(OC)n1` stands -105% (active); under `Cc1nc2c(c(=O)n1Cc1ccco1)c1nc3ccccc3nc1n2Cc1ccccc1`, 32.1%. With `COc1ccccc1Nc1ncnc2c1oc1ccccc12`, the activity change (PNC), negative = inhibition is 52.9%. The result for `COc1cc(OC)cc(C(=O)Nc2ccc(S(=O)(=O)Nc3cc(C)on3)cc2)c1` reads -25.6%; that for `COc1ccc(OC)c(-c2c(=O)n(OCc3ccccc3Br)c3ccccc3[n+]2[O-])c1`, -113% (active).

Turning to `C=CCn1c(SCc2c(C(=O)OC)sc(N)c2C(=O)OC)nnc1-c1ccc(Cl)cc1`, the activity change (PNC), negative = inhibition was 7.94%.

For `CCC(CC)C(=O)N1CCN(c2cccc(C)c2C)CC1`, the activity change (PNC), negative = inhibition was -15.3%. For `CC(C)(C)c1cc(C(=O)NCc2cccnc2)ccn1`, the activity change (PNC), negative = inhibition was 47.5%. On to `CCC1CCCCN1C(=S)Nc1ccc(C(C)=O)cc1` (centres undefined), for which the activity change (PNC), negative = inhibition is 83.7%. Regarding `CCn1c(SCC(=O)Nc2ccccc2F)nc2c(c1=O)SC(C)C2` (centres undefined), the activity change (PNC), negative = inhibition is -100% (active). For the compound `O=C(Nc1ccn(Cc2ccccc2)n1)c1n[nH]c([N+](=O)[O-])c1Cl`, the activity change (PNC), negative = inhibition was 5.38%. The result for `O=C(N/N=C/c1ccccn1)C12CC3CC(CC(C3)C1)C2` reads -19.1%; that for `Cc1ccc(NC(=O)COC(=O)CCc2nc3ccccc3n2-c2ccccc2)c(C)c1`, 55.5%; that for `O=C(N/N=C\c1ccc(Br)cc1)c1ccc(Cn2cccn2)o1`, -11.4%.

Turning to `CCc1ccc(C2C(C#N)=C(N)Oc3n[nH]c(CC(=O)OC)c32)cc1` (centres undefined), the activity change (PNC), negative = inhibition was 18.8%. Under `CCOC(=O)C1C(=O)NC(N2CCN(c3ccccc3)CC2)=NC1c1ccco1` (centres undefined) stands -90% (active); under `COc1ccc(C(=O)ON=C2c3ccccc3-c3ccccc32)cc1OC`, 2.98%; under `COc1ccccc1N1N=C(c2cccs2)CC1c1ccccc1` (centres undefined), -19.6%.

Take `O=C1OC(OC(=O)c2ccccc2Br)C(N2CCOCC2)=C1Cl` (centres undefined): the activity change (PNC), negative = inhibition is 84.2%. Under `Cc1ccc(-c2csc(NNC(=O)c3ccccc3)n2)cc1` stands -13.8%; under `O=C(Nc1ccc2c(c1)OCCO2)c1ccncc1`, -27.2%.

In the case of `O=C(Nc1ccccc1)N1CCN(Cc2ccccc2)CC1`, the activity change (PNC), negative = inhibition was 47.3%.

For the compound `CCOC(=O)C1=C(C)N=C2c3ccccc3C(=O)C2C1c1ccc(Br)cc1` (centres undefined), the activity change (PNC), negative = inhibition was -24.2%. Regarding `CCCCN(C)C(=O)C1CCN(Cc2ccccn2)CC1`, the activity change (PNC), negative = inhibition was -84.5% (active). Under `CCOC(=O)N1CCN(C(=O)COc2ccc(Br)cc2)CC1` stands -29.5%; under `COc1ccc(NC(C(=O)Nc2cccc(C(C)=O)c2)c2ccccc2)cc1` (centres undefined), 18.3%. Under `O=C(O)c1cccc(N=NN2CCCCCC2)c1` stands 12.1%; under `COc1ccccc1N1CCN(CC(=O)NC(=O)NCc2ccco2)CC1`, -19.8%. Turning to `CC(=O)Nc1ccc(SCC(=O)Nc2ccccc2Oc2ccccc2)cc1`, the activity change (PNC), negative = inhibition is -10.5%.

As for `Cc1cc(=O)oc2ccc(OCC(=O)O)cc12`, the activity change (PNC), negative = inhibition is 55.8%.

Turning to `C=CCOc1ccc(/C=N/NC(=O)C(C)Sc2ccccn2)cc1OCC` (centres undefined), the activity change (PNC), negative = inhibition is 17.5%.

In the case of `N#C/C(=C/c1ccc(N2CCCCC2)o1)C(=O)NCCc1c[nH]c2ccccc12`, the activity change (PNC), negative = inhibition was -86.8% (active).

In the case of `CC(=O)c1ccc(NC(=O)Nc2ccc([N+](=O)[O-])cc2C)cc1`, the activity change (PNC), negative = inhibition was -13%.
